# Source: PubChem BioAssay (NCI)
# “And” between values parts separate entries of the source, which are not always exact repeats. Identical values can stand only once. The panel holds about 83,000 compounds, 20% with a hit somewhere; the sample as a whole holds those more often.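 Each cell line was grown in a 96-well plate and treated with one concentration of compound for 48 hours. Values below 10 were considered active.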 The source made the active and inactive calls.
# Test system: UACC-62 melanoma
# Test: NCI-60 one-dose screen, 48 h (100 = growth as untreated, 0 = no growth, -100 = all killed)
# Settings: 10 µM unless noted
row,Structure (SMILES),growth
1,CC1(C)Oc2ccc3c(=O)cc(-c4ccc(F)cc4)oc3c2C1C(=O)O (centres undefined),78.1% [100 µM] (inactive) and 87.8% [100 µM] (inactive)
2,NC(N)=Nc1ccc(CC(N)C(=O)O)cc1 (centres undefined),89% [12.5 µM] (inactive) and 94.1% [12.5 µM] (inactive)
3,Cc1ccc2c(sc(-c3ccc4c(c3)sc(-c3ccc5c(c3)sc(-c3ccc(N(C)C)cc3)[n+]5C)[n+]4C)[n+]2C)c1S(=O)(=O)O (tested in a mixture with another compound),48.6% [100 µM] (inactive) and 10.5% [100 µM] (inactive)
4,COC(=O)C1CCC(=O)N1CN(C(C)=O)c1cccc(O)c1 (centres undefined),74.6% [100 µM] (inactive) and 102% [100 µM] (inactive)
